The source of these data is paper PMC5540273 (PLoS ONE, 2017).

“And” between values parts separate entries of the source, which are not always exact repeats. Equal values may be shown once. Read-outs that look alike come from different tables or passages of the source.

Assay [1] relates to KIT. The following applies: concentration: 1 μM, replicates: in singlicate; n = 1.
Assay [2] has as its system LATS1. The following applies: concentration: 1 μM, replicates: in singlicate; n = 1.
In assay [3] the test system is LATS2. The following applies: n = 1.
For assay [4], the system named is LCK. The following applies: n = 1.
In assay [5] the test system is LIMK1. The following applies: n = 1.
In assay [6] the test system is LIMK2. The following applies: n = 1.
For assay [7], the system named is T1, LKB1.
T1 construct: gene STK11
The following applies: concentration: 1 μM, replicates: in singlicate; n = 1.

Assay [8] has as its system T2, LOK.
T2 construct: gene STK10
The following applies: concentration: 1 μM, replicates: in singlicate; n = 1.

Assay [9] has as its system LRRK2. The following applies: concentration: 1 μM, replicates: in singlicate; n = 1.
Assay [10] relates to LTK. The following applies: n = 1.
Setting [11] is: concentration: 1 μM, replicates: in singlicate.
[12] abbreviates: concentration: 1 μM,replicates: in singlicate, 1 µM.
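Also: KINOMEscan kinase panel screen.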

With `Cc1cccc(-c2nc(Nc3ccncc3)c3ccccc3n2)n1` [GW855857], the “%Inh” value in assay [1] is given as 10%; in assay [2], 3%; in assay [3] (setting [11]) it was 0%; in assay [4] (setting [11]), 9%; in assay [5] (setting [11]) it was 12%; in assay [6] (setting [11]), 5%. The “%Inh” value is 18% in [7], 37% in assay [8], 0% in [9] and 21% in [10] (setting [11]).
For `Cn1ccc2ncnc(Oc3ccc(Nc4nc5ccccc5[nH]4)cc3)c21`, the “%Inh” value in assay [1] amounted to 77%; in [2], 0%; in assay [3] (setting [11]) it was 0%; in assay [4] (setting [11]) it was 0%; in assay [5] (setting [11]), 0%; in assay [6] (setting [11]), 0%. Further, the “%Inh” value in [7] amounted to 3%; in assay [8], 93.7%; in [9], 0%; in [10] (setting [11]), 0%.
As to `Cl.O=C(Nc1cccc(-c2nn3ncccc3c2-c2ccnc(Nc3cccnc3)n2)c1)c1c(F)cccc1F` [GSK312879], the “%Inh” value in [1] is recorded as 36%; in assay [2], 2%; in [3] (setting [11]) it was 0%; in [4] (setting [11]), 44%; in [5] (setting [11]), 2%; in [6] (setting [11]), 0%. Also, the “%Inh” value stood at 0% in [7], 0% in assay [8], 39% in assay [9] and 3% in assay [10] (setting [11]).
Take `Cn1ccc2ncnc(Oc3cccc(C(=O)Nc4ccccc4)c3)c21`: the “%Inh” value in assay [1] turned out to be 35%; in [2] it was 0%; in assay [3] (setting [11]), 6%; in [4] (setting [11]), 7%; in [5] (setting [11]) it was 100%; in assay [6] (setting [11]) it was 0%. In addition, the “%Inh” value in assay [7] is 25%; in [8], 0%; in assay [9], 0%; in assay [10] (setting [11]), 2%.
With `O=C(Nc1n[nH]c2nc(-c3nccs3)c(Br)cc12)C1CC1` [SB-742251], the “%Inh” value in assay [1] is on record as 1%; in assay [2], 24%; in assay [3] (setting [11]), 0%; in assay [4] (setting [11]), 0%; in [5] (setting [11]), 0%; in assay [6] (setting [11]), 0%. Further, the “%Inh” value in assay [7] is on record as 0%; in [8] it was 0%; in assay [9] it was 32%; in assay [10] (setting [11]) it was 0%.
In the case of `COc1ccccc1-c1ccc2c(NC(=O)C3CC3)n[nH]c2n1` [SB-711239], the “%Inh” value in assay [1] is on record as 0%; in assay [2] it was 28%; in assay [3] (setting [11]), 8%; in [4] (setting [11]), 10%; in [5] (setting [11]) it was 0%; in assay [6] (setting [11]), 5%. The “%Inh” value in assay [7] turned out to be 6%; in assay [8], 0%; in [9], 0%; in assay [10] (setting [11]) it was 4%.
Regarding `CSc1nn2c(=O)cc(N3CCOCC3)nc2n1Cc1cccc(C(F)(F)F)c1C` [GSK2363608], the “%Inh” value in assay [1] was 4%; in assay [2] it was 0%; in assay [3] (setting [12]), 13% and 0%; in assay [4] (setting [12]), 29% and 2%; in [5] (setting [12]), 6% and 17%; in assay [6] (setting [12]), 20% and 0%. In addition, the “%Inh” value was 0% in assay [7]; 0% in assay [8]; 0% in assay [9]; 17% and 0% in [10] (setting [12]).
With `Cc1ccc(NC(=O)Nc2cc(C(C)(C)C)nn2-c2ccccc2)cc1` [GSK1014915], the “%Inh” value was determined as 98.6% in assay [1]; 31% in assay [2]; 0% in [3] (setting [11]); 24% in assay [4] (setting [11]); 5% in assay [5] (setting [11]); 0% in assay [6] (setting [11]). Besides, the “%Inh” value was 0% in assay [7], 60% in assay [8], 0% in assay [9] and 67% in assay [10] (setting [11]).
As for `O=C1NC(=O)C(N2CCc3ccccc32)=C1c1ccccc1Cl` [SB-373598], the “%Inh” value in assay [1] is 2%; in assay [2], 0%; in [3] (setting [11]), 19%; in assay [4] (setting [11]), 35%; in assay [5] (setting [11]), 21%; in assay [6] (setting [11]), 15%. Moreover, the “%Inh” value came to 2% in assay [7], 10% in [8], 0% in assay [9] and 99.1% in assay [10] (setting [11]).
Consider `CCCc1ccc(S(=O)(=O)NC2CCN(c3ccnc(Nc4ccc(F)cc4)n3)C2)cc1` (stereo not drawn) [GSK1379715], for which the “%Inh” value is listed as 12% in assay [1]; 0% in assay [2]; 0% in assay [3] (setting [11]); 0% in [4] (setting [11]); 14% in assay [5] (setting [11]); 0% in assay [6] (setting [11]). The “%Inh” value in [7] came to 0%; in [8], 0%; in assay [9], 19%; in assay [10] (setting [11]) it was 4%.
For the compound `Cc1c(Cn2ccn3c(=O)cc(N4CCOCC4)nc23)cccc1C(F)(F)F` [GSK2289044], the “%Inh” value in [1] was 10%; in assay [2] it was 0%; in assay [3] (setting [11]) it was 13%; in [4] (setting [11]), 7%; in assay [5] (setting [11]), 0%; in assay [6] (setting [11]), 0%. Further, the “%Inh” value in assay [7] is given as 10%; in assay [8] it was 0%; in [9], 0%; in assay [10] (setting [11]), 0%.
Consider `Cc1ccc(NC(=O)Nc2cccc(Cl)c2)cc1-c1ccc(C(=O)Nc2ccncc2)cc1` [GSK1398468], for which the “%Inh” value was found to be 99.6% in assay [1]; 0% in assay [2]; 0% in assay [3] (setting [11]); 25% in [4] (setting [11]); 0% in assay [5] (setting [11]); 12% in [6] (setting [11]). In addition, the “%Inh” value in [7] was found to be 0%; in assay [8], 0%; in assay [9], 0%; in assay [10] (setting [11]), 7%.
As for `COc1ccc(Nc2nccc(-c3cccc(NC(=O)c4cc5cc(F)ccc5[nH]4)c3)n2)cc1` [GSK1229782], the “%Inh” value in [1] is given as 57%; in [2] it was 5%; in assay [3] (setting [11]), 6%; in [4] (setting [11]), 46%; in [5] (setting [11]), 0%; in [6] (setting [11]), 12%. Further, the “%Inh” value in assay [7] came out at 12%; in assay [8], 0%; in assay [9], 42%; in assay [10] (setting [11]), 19%.
For the compound `COc1cccc(-c2cc(-c3c[nH]nc3-c3ccccn3)ccn2)c1` [GW680338], the “%Inh” value is reported as 9% in [1]; 64% in assay [2]; 0% in assay [3] (setting [11]); 10% in [4] (setting [11]); 0% in [5] (setting [11]); 15% in assay [6] (setting [11]). Moreover, the “%Inh” value in assay [7] is 1%; in [8] it was 10%; in assay [9], 6%; in assay [10] (setting [11]) it was 0%.
For `Cc1cccc(-c2nc(-c3ccc(S(C)(=O)=O)cc3)sc2-c2ccnc(NCCc3ccccc3)c2)c1`, the “%Inh” value is given as 98.4% in [1]; 13% in assay [2]; 0% in assay [3] (setting [11]); 0% in assay [4] (setting [11]); 0% in assay [5] (setting [11]); 4% in assay [6] (setting [11]). Besides, the “%Inh” value in assay [7], in assay [8], in assay [9] and in [10] (setting [11]) was 0% throughout.
As for `Nc1ncnc2[nH]c(-c3ccccc3)nc12` [AH5015], the “%Inh” value in assay [1] is recorded as 21%; in [2], 0%; in assay [3] (setting [11]), 0%; in assay [4] (setting [11]), 26%; in assay [5] (setting [11]), 15%; in [6] (setting [11]), 0%. For the same compound, the “%Inh” value in [7] was 0%; in [8], 0%; in assay [9] it was 34%; in [10] (setting [11]) it was 91.4%.
As to `COc1ccc(C2=C(Nc3cccc(C(=O)O)c3)C(=O)NC2=O)cc1` [SB-390765], the “%Inh” value in [1] was 6%; in assay [2], 26%; in assay [3] (setting [11]) it was 20%; in [4] (setting [11]), 10%; in assay [5] (setting [11]), 100%; in assay [6] (setting [11]), 0%. The “%Inh” value worked out at 11% in assay [7], 28% in assay [8], 0% in assay [9] and 11% in [10] (setting [11]).
Turning to `COC(=O)c1c(-c2ccccc2)c2cc(C(=O)O)ccc2c(=O)n1Cc1ccccc1`, the “%Inh” value is reported as 93.1% in [1]; 22% in [2]; 0% in [3] (setting [11]); 0% in assay [4] (setting [11]); 1% in assay [5] (setting [11]); 0% in assay [6] (setting [11]). The “%Inh” value in assay [7], in [8], in assay [9] and in assay [10] (setting [11]) was 0% throughout.
